Reference: PubChem BioAssay
The source made the active and inactive calls.

What was measured:
Albumin (Bos taurus) = Albumin (Bos taurus) (UniProt P02769); assay: compounds binding labelled BSA control protein – biochemical, small-molecule microarray, Alexa647 label, 635/667 nm fluorescence, artefact control for SMM control protein annotation, profiling panel (AID 1118); conditions: BSA-A647 binding, fluorescence 635 nm, higher = more signal;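 also: score merges 667 nm emission intensity and signal-to-noise per printed compound spot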
[1] = probe aXIP binding to arrayed compounds – biochemical, NeuroSMM set, 635/667 nm fluorescence, primary screen (AID 1119); conditions: small-molecule microarray, higher = more signal, called active from +8 up or from −8 down;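 also: probe is the protein aXip251-270 applied at 1 µg/mL to compound-printed slides; binding of probe to printed compounds measured as 667 nm fluorescence plus signal to noise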
[2] = probe aNOTCH3 binding on compound microarray – biochemical, small-molecule microarray, 635/667 nm fluorescence, primary screen (AID 1120); conditions: higher = more signal;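 also: probe is a biotin-tagged antibody raised against NOTCH3 rather than NOTCH3 protein; score merges spot fluorescence near 667 nm with spot signal to noise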
[3] = probe aNOTCH2 binding on compound microarray – biochemical, small-molecule microarray, 635/667 nm fluorescence, primary screen (AID 1121); conditions: higher = more signal;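 also: score merges feature fluorescence read at 667 nm with its signal to noise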
[4] = target: Carbonic anhydrase 2 (Homo sapiens) (UniProt P00918); assay: compounds binding carbonic anhydrase 2 – biochemical, small-molecule microarray, Alexa647-labelled CAII, profiling panel (AID 1122); conditions: CAII-A647 binding fluorescence, higher = more signal
[5] = COS7 lysate on small-molecule microarray, probe aHis, 635 nm (AID 1123); conditions: COS7 cell lysate, fluorescence, higher = more signal;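 also: z-score combines 667nm fluorescence intensity with signal-to-noise per printed compound spot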
[6] = probe aLAP1 signal on lysate-treated microarray – cell lysate, small-molecule microarray, COS7 lysate, primary screen (AID 1124); conditions: probe aLAP1, fluorescence, higher = more signal;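 also: lysate comes from COS7 cells expressing LAP1 and is applied at 0.3 µg/mL; score merges spot fluorescence near 667 nm with signal-to-noise over triplicate slides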
Sam68 (KHDRBS1) = assay: compounds binding KHDRBS1 protein – biochemical, small-molecule microarray, 635 nm fluorescence, primary screen (AID 1125); conditions: higher = more signal;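 also: score merges 667 nm channel intensity with signal to noise over triplicate slides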
[7] = test system: Chordin-like protein 2 (CHRDL2); assay: compounds binding chordin-like 2 – biochemical, small-molecule microarray, 635 nm fluorescence, primary screen (AID 1126); conditions: fluorescence 635 nm, higher = more signal;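 also: printed compound slides probed with Chrdl2 protein at 4 µg/mL for 1 h at 4 C; score merges 667 nm emission intensity with signal to noise over three replicate slides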
[8] = target: Concanavalin-A (Canavalia ensiformis) (UniProt P02866); assay: compounds binding concanavalin A lectin – biochemical, small-molecule microarray, Alexa647 label, 635 nm, artefact control for SMM control protein annotation, primary screen (AID 1127); conditions: ConA-A647 binding fluorescence, higher = more signal;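 also: z combines 667 nm emission intensity with signal-to-noise across three replicate slides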
[9] = compounds binding Alexa647 anti-His antibody – biochemical, small-molecule microarray, 635 nm fluorescence, artefact control for SMM control protein annotation, primary screen (AID 1128); conditions: higher = more signal;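 also: score merges feature fluorescence with signal-to-noise for each printed compound spot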
[10] = test system: Human papillomavirus type 1a E7 protein (residues 1-88); assay: HPV1a E7 small-molecule binders, primary screen, biochemical, small-molecule microarray, residues 1-88, 635 nm (AID 1129); conditions: small-molecule microarray binding, fluorescence 635 nm; higher = more signal
[11] = target: Focal adhesion kinase 1 (Homo sapiens) (UniProt Q05397); assay: PTK2 protein binding on printed compound slides – biochemical, small-molecule microarray, 635/667 nm fluorescence, BSA, DTT, primary screen (AID 1130); conditions: 635 nm fluorescence, higher = more signal;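 also: composite of spot emission at 667 nm and signal to noise over triplicate slides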
[12] = test system: Fibrinogen (Alexa647-labelled); assay: Alexa647-fibrinogen binding to printed small molecules – biochemical, small-molecule microarray, 635/667 nm fluorescence, artefact control for SMM control-protein annotation, profiling panel (AID 1131); conditions: fibrinogen-A647 binding fluorescence, higher = more signal;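 also: z-score merges 667 nm fluorescence with per-spot signal-to-noise over triplicate slides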
[13] = target: Follistatin (Homo sapiens) (UniProt P19883); assay: FST protein binding to printed compounds – biochemical, small-molecule microarray, 635/667 nm fluorescence, primary screen (AID 1132); conditions: 635 nm fluorescence, higher = more signal
[14] = target: Fibroblast growth factor 2 (Homo sapiens) (UniProt P09038); assay: basic fibroblast growth factor binding to printed compounds – biochemical, small-molecule microarray, 635/667 nm fluorescence, primary screen (AID 1133); conditions: FGF2, fluorescence 635/667, higher = more signal
[15] = JC-1 mitochondrial potential readout, lung cancer cells – cell-based, A549, JC-1 fluorescence, basal, 24 h, 100 nL, profiling panel (AID 1138); conditions: higher = more signal;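 also: A549 lung adenocarcinoma cells under basal conditions with no added stimulus; test concentration not given here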
Lefty1 = Lefty1 protein binding to printed compounds – biochemical, small-molecule microarray, 635/667 nm fluorescence, primary screen (AID 1139); conditions: fluorescence 635/667, higher = more signal
[16] = test system: wheat germ agglutinin (Triticum aestivum), Alexa647-labelled; assay: Alexa647-WGA lectin binding to printed small molecules – biochemical, small-molecule microarray, 635/667 nm fluorescence, artefact control for SMM control-protein annotation, profiling panel (AID 1140); conditions: WGA-A647 binding, 635 nm fluorescence, higher = more signal;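 also: score merges 667 nm feature emission with signal to noise over triplicate slides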
[17] = target: Luciferin 4-monooxygenase (Photinus pyralis) (UniProt P08659); assay: inhibition of purified Photinus pyralis luciferase – biochemical, luminescence, purified enzyme, 2006 set, primary screen (AID 1141); conditions: purified firefly luciferase, SteadyGlo luminescence, 30 min; higher = more signal, called active from +8 up or from −8 down;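 also: cell-free assay with purified firefly luciferase at 100 ng per well in PBS; test concentration not given here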
Chain of Luciferin 4-monooxygenase (Photinus pyralis) (P08659 whole entry, looked up): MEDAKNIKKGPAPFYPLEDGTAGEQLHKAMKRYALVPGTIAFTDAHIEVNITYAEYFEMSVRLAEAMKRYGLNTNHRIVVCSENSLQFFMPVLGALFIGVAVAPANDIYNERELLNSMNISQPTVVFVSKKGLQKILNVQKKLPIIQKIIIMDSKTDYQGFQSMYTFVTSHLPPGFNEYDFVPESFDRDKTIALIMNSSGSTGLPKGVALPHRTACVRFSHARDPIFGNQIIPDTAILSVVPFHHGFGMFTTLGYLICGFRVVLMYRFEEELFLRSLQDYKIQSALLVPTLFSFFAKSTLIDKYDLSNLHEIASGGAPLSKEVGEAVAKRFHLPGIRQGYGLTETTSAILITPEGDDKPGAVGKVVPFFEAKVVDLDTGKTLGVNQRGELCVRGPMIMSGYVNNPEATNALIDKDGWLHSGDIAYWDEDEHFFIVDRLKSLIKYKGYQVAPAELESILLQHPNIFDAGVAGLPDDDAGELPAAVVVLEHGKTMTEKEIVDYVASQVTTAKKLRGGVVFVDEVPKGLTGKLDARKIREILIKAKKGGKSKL

Chain of Concanavalin-A (Canavalia ensiformis) (P02866 whole entry, looked up): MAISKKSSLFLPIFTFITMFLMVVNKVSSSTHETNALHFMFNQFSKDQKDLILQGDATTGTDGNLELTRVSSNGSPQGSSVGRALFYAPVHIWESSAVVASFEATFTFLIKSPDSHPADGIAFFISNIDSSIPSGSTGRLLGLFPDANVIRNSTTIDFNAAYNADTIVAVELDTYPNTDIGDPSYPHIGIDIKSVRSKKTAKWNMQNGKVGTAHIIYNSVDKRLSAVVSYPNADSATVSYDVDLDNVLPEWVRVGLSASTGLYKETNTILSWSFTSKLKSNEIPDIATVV
Chain of Focal adhesion kinase 1 (Homo sapiens) (Q05397 whole entry, looked up): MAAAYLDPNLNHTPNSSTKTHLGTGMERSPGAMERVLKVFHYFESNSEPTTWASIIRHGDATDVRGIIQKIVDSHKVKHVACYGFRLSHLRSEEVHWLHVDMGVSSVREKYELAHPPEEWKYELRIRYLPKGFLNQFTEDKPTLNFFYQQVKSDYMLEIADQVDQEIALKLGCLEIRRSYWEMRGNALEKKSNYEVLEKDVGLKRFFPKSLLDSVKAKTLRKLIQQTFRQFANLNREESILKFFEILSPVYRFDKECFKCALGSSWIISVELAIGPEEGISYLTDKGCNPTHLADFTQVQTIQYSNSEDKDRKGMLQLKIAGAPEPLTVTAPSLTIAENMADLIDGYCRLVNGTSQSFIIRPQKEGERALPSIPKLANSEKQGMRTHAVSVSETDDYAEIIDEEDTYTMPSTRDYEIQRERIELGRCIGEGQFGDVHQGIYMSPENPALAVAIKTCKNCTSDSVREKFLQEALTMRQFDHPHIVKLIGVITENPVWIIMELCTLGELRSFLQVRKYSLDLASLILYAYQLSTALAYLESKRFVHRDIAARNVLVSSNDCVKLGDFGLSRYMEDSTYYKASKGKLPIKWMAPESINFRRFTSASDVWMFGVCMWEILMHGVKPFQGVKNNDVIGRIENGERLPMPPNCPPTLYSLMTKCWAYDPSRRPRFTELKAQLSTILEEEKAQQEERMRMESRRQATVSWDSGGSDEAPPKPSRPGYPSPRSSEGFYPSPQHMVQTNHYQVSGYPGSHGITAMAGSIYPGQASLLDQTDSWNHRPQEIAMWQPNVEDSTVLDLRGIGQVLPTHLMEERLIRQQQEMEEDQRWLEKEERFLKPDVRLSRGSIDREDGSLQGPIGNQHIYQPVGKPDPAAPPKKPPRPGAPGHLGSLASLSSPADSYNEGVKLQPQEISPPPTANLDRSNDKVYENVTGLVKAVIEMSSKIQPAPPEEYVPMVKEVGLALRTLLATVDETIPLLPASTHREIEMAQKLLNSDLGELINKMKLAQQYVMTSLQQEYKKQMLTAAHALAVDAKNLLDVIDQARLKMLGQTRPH
Chain of Follistatin (Homo sapiens) (P19883 whole entry, looked up): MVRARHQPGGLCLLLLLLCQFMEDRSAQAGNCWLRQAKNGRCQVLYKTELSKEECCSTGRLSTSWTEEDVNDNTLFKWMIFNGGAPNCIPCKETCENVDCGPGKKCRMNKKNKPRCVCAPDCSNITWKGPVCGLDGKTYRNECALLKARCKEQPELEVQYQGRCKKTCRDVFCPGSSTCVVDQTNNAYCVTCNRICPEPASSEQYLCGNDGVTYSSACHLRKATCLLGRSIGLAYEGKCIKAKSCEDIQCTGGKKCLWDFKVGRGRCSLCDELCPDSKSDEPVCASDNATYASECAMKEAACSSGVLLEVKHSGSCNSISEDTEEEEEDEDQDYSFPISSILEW
Chain of Albumin (Bos taurus) (P02769 whole entry, looked up): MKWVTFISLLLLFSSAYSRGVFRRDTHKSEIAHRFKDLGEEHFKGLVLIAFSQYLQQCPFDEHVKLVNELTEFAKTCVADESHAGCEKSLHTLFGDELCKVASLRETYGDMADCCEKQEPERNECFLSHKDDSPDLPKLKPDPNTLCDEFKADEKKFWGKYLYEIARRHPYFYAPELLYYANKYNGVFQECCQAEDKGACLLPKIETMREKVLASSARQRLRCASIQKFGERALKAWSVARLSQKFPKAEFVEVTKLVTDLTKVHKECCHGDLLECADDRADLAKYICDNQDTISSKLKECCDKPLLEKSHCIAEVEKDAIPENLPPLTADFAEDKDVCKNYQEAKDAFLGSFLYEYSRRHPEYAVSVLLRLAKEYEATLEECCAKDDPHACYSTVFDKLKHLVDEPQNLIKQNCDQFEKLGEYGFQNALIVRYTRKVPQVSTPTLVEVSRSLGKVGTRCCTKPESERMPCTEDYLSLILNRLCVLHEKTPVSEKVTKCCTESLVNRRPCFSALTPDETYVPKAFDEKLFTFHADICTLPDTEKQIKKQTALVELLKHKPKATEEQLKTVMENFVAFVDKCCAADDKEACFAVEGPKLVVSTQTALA
Chain of Fibroblast growth factor 2 (Homo sapiens) (P09038 whole entry, looked up): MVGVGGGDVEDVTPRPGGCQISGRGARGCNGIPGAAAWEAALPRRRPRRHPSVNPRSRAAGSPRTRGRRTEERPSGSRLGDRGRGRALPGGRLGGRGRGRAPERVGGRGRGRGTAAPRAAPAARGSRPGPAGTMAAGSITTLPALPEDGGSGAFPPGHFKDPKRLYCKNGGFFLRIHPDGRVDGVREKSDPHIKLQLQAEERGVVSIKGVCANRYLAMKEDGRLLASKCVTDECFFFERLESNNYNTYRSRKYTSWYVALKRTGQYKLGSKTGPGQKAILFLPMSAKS

Structure (SMILES)	composite z-score (Albumin (Bos taurus))	composite Z-score [1]	composite z-score [2]	composite z-score [3]	composite z-score [4]	composite z-score [5]	composite z-score [6]	composite z-score (Sam68 (KHDRBS1))	composite z-score [7]	composite z-score [8]	composite z-score [9]	composite z-score [10]	composite z-score [11]	composite z-score [12]	composite z-score [13]	composite z-score [14]	z-score [15]	composite z-score (Lefty1)	composite z-score [16]	z-score [17]
CO[C@H]1O[C@H](CO)[C@@H](OC(=O)Nc2ccc(Oc3ccccc3)cc2)[C@H](OC(=O)Nc2ccc3c(c2)OCO3)[C@H]1OC(=O)Nc1ccc2c(c1)OCO2	0.703	0.705 (inactive)	0.264	0.0976	0.471	2.19	0.763	1.3	0.317	1.12	1.83	1.2	1.29	0.933	1.34	0.957	-0.249	1.05	1.18	-6.84 (inactive)
C[N+](C)(C)CCCCNC(=O)[C@H]1C[C@H]2C(=O)N3CCC[C@H]3C(=O)N2[C@H]1c1cccc(OCCO)c1	-1.75	-0.166 (inactive)	-0.0663	-0.0942	0.73	0.647	0.815	-0.531	1.3	-0.303	3.3	-1.41	-0.444	-0.944	1.43	1.41	-0.613	0.974	-1.48	-0.677 (inactive)
O=C1C2C=CC(C(O)c3cccc4ccccc34)N(Nc3ccccc3F)C2C(=O)N1c1ccccc1 (stereo not given)	0.799	0.791 (inactive)	0.614	0.0007	0.728	2.76	0.491	1.29	-0.539	1.09	1.22	1.25	0.792	1	0.829	-0.276	-0.968	0.345	1.4	1.24 (inactive)
O=C(NCCO)C1=C[C@H](Oc2ccccc2I)[C@@H](O)[C@H](N(Cc2ccco2)C(=O)Cc2ccccc2)C1	-0.884	0.524 (inactive)	-0.0014	-0.0956	-0.17	-0.604	-0.0107	-0.24	0.607	-0.981	-0.169	0.234	-0.27	-0.175	0.863	0.58	-1.18	0.624	-0.109	0.341 (inactive)
COC(=O)[C@@]1(Cc2ccc(OC)cc2)[C@H]2c3cc(C(=O)N(C)C)n(C)c3C[C@H]2CN1C(=O)c1ccccc1	1.03	0.0517 (inactive)	0.839	0.284	0.76	3.16	0.0675	1.31	-0.1	1.15	0.392	1.27	0.698	0.97	1.22	0.0022	1.05	0.146	1.11	1.82 (inactive)
COc1cc(C(O)C2C=CC3C(=O)NC(=O)C3N2Nc2ccccn2)cc(OC)c1OC (stereo not given)	0.354	0.183 (inactive)	-0.108	0.0339	0.749	2.43	-0.0653	0.466	0.361	0.585	1.26	0.852	0.184	0.764	0.169	0.158	0.623	-0.188	0.0705	-0.0958 (inactive)
C=CCNC(=O)[C@H]1[C@@H]2C(=O)O[C@@H](c3ccccc3)[C@@H](c3ccccc3)N2[C@@H](c2ccccc2OCCO)[C@]12C(=O)Nc1ccc(C#CCC(C(=O)OC)C(=O)OC)cc12	-0.195	1.15 (inactive)	0.308	0.0029	0.251	2.23	0.634	1.29	1.37	0.944	1.46	1.26	0.412	0.931	1.35	1.27	0.627	1.25	1.28	0.62 (inactive)
C[N+](C)(C)CCCC[C@@H]1NC(=O)[C@H]2C[C@@H](C(=O)NCCCCCCNC(=O)CS)[C@@H](c3cccc(OCCO)c3)N2C1=O	0.492	3.4 (inactive)	-0.246	-0.146	0.881	1.8	0.864	-0.365	-1.44	-0.338	1.03	-0.945	0.434	-1.56	0.897	0.885	-0.32	-1.36	0.396	-0.252 (inactive)
COc1ccccc1CN1C(=O)c2ccccc2[C@@H](C(=O)NC2CC2)[C@@H]1c1ccc(CO)cc1	-1.07	0.0824 (inactive)	0.0522	-0.0449	0.602	1.05	0.849	1.31	0.837	1.14	2.77	1.23	0.344	0.725	1.42	1.66	1.76	1.5	0.85	-0.659 (inactive)
[N-]=[N+]=NCc1ccccc1[C@@H]1OC(c2ccc(OCCCO)cc2)=N[C@]1(Cc1ccccc1)C(N)=O	0.979	-0.791 (inactive)	0.526	0.0646	0.783	1.79	0.222	1.3	-0.692	1.16	0.888	1.25	1.22	1.06	1.28	0.0766	0.199	0.186	1.06	-0.0322 (inactive)
